# ERb coact inh = ER-beta (human) coactivator binding inhibition; Q92731; TR-FRET ER-beta LBD / SRC1-Cy5 peptide binding; receptor agonist-loaded with 1 µM estradiol; inhibition, % at 25.6 µM; 86,000 tested, 1.3% active; AID 633;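 active means compounds whose percent inhibition of the receptor-coactivator binding signal exceeds about 50% in the single-dose screen, limit read from the data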;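 further: 0% = receptor plus peptide wells without compound and 100% = peptide-only wells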
# Smad3 inh = inhibitors of human Smad3 transcription factor binding; P84022; TR-FRET Smad3/Dy647-FoxH1 peptide binding, europium anti-His; inhibition, % at 25 µM; 88,000 tested, 0.29% active; AID 630;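 active means compounds that reduce the energy-transfer binding signal between the protein and its labelled peptide by more than half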;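 further: 0% = Smad3 plus labelled peptide maximal FRET and 100% = peptide-only background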
# ERa SRC1 inh = ER-alpha (human) coactivator binding inhibition. TR-FRET ER-alpha LBD / SRC-1 peptide, estradiol-bound. AID 629. P03372. inhibition, % at 25.6 µM. 86,000 tested, 1.7% active; in the data active means inhibition above about 50%;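 further: 0% = receptor plus peptide control and 100% = peptide only without receptor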
# Target sequence (P03372 whole entry, looked up, the tested form may be a part): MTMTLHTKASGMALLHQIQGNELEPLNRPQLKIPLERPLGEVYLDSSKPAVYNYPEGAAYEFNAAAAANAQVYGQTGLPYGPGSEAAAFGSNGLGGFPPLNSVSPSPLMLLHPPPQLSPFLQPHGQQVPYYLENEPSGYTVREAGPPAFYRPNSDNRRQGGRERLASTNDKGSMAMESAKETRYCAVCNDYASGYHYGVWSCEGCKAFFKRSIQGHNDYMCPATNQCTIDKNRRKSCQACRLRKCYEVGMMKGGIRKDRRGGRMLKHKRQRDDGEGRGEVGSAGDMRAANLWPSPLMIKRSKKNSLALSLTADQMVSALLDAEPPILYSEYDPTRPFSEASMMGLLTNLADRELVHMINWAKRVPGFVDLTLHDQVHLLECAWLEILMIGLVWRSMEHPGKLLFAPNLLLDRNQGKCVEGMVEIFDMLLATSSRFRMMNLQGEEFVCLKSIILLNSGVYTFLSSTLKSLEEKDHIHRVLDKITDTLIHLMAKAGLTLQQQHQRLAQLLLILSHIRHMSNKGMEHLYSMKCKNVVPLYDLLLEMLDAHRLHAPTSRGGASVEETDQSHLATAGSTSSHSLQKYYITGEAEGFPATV
# FAK inh = blocks human focal adhesion kinase activity; biochemical FAK kinase activity assay; inhibition, %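 (tested at 7 µM)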; 97,000 tested, 0.84% active; in the data active means inhibition above about 19%;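 further: 0% = DMSO and 100% = reference compound high control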
# ERa SRC1 pot = ER-alpha (human) coactivator binding potentiation; 86,000 tested, 1.3% active; coactivator binding (% of control), % at 25.6 µM; TR-FRET ERalpha-LBD/SRC-Cy5 coactivator binding, 2 h; 100 = basal binding, no effect; AID 639; in the data active means activity above about 200%;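 further: binding measured in presence of low estradiol as agonist stimulus; 0% = peptide alone without receptor and 100% = receptor with peptide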
# The depositor's hits bear a star; · = no result shown; [ ] = dose if it differs, or a comment. Compounds with a hit are over-represented: about 3.3% of the library has one in this group of screens.
SMILES,ERb coact inh,Smad3 inh,ERa SRC1 inh,FAK inh,ERa SRC1 pot
N#C[C@H](c1ccccc1)N1CCCN([C@@H](C#N)c2ccccc2)C1c1ccccc1O (stereo not given in full),·,45,·,·,·
Cc1cc(C)c2cc3c(N)c(C(=O)N4CCc5ccccc5C4)sc3nc2c1,·,·,·,2,·
C(=Nc1ccc2c(c1)Cc1ccccc1-2)c1ccccn1,·,2,·,·,·
COC(=O)C(NC(=O)CCc1c(C)nc2ncnn2c1C)C(C)C (stereo not given),66*[fluorescence artefact?],4,-8,2,85
COCCN1CCn2c(nc3cc(NC(=O)c4cccs4)ccc32)C1,43,-13,74*[fluorescence artefact?],3,17
O=C(Nc1ccc(N2CCCC2)cc1)c1ccccc1F,80*[fluorescence artefact?],10,96*[fluorescence artefact?],63*,17
CCN(CC)c1ccc(-c2c(C#N)c(N)nc(OC)c2C#N)cc1,26,8,21,-12,213*[fluorescence artefact?]
Cn1c(SCC(=O)Nc2ccccc2)nnc1-c1ccc(NC(=O)CCc2ccccc2)cc1,76*[fluorescence artefact?],-8,-1,-1,99
CCOC(=O)c1cccc(NC(=O)COC)c1,-2,-1,-3,0,97
O=C(Cn1nnc(-c2ccccc2NC(=O)c2ccco2)n1)NC1CCCCC1,21,-14,47,4,288*[fluorescence artefact?]
COc1ccc(C(=O)CSc2nc(N)nc(SC)c2C#N)cc1,23,16,21,-1,480*[fluorescence artefact?]
Cc1ccc(CNc2oc(COc3ccccc3Cl)nc2C#N)cc1,13,4,13,2,148
C=C(C)COc1ccc2c(c1)CC[C@@H]1[C@H]3C/C(=N/O)C(=O)[C@]3(C)CC[C@@H]21,·,14,·,·,·
COC(=O)c1ccc2c(=O)n(CC3CCCO3)c(SCC(=O)Nc3ccccc3OC)nc2c1 (stereo not given),6,1,18,7,134
O=C(Nc1ccc2c(c1)OCO2)c1cccc2c1C(=O)N(Cc1cccnc1)C2,61*,1,77*[fluorescence artefact?],·,32
CC1=NN(/C(=N\c2nnc(C)s2)Nc2ccc(C(C)(C)C)cc2)[C@H](c2ccc(C)cc2)S1,-7,2,6,12,99
Cc1cc(NC(=O)CN2CC3CC(C2)c2cccc(=O)n2C3)nc2c1c(=O)oc1ccccc12 (stereo not given),58*,11,61*[fluorescence artefact?],·,47
CCOC(=O)c1c(C)[nH]c(C)c1C(=O)COC(=O)CCOc1ccccc1OC,58*,7,21,0,80
COc1ccc(CCNC(=O)c2ccc3c(=O)n(Cc4ccco4)c(=S)[nH]c3c2)cc1OC,40,-2,61*[fluorescence artefact?],4,75
CC(C)C(=O)Nc1ccc(-c2csc(-c3ccccc3)n2)cc1,·,·,·,-4,·
CCc1c(C)nc(Nc2nc(C)c3cc(OC)ccc3n2)[nH]c1=O,-7,-7,-1,3,112
COc1cccc(/C=N/n2c(SC)nnc2-c2ccccc2)c1O,68*[fluorescence artefact?],1,16,-10,89
O=S(=O)(NCc1csc(-c2cccnc2)n1)c1cccs1,39,8,71*,·,45
O=C1c2ccccc2C(=O)N1CCn1nc(Cl)nc1Cl,59*[fluorescence artefact?],4,-13,·,118
CCc1cc2c(=O)c(-c3ccc4c(c3)OCCO4)coc2cc1OC(=O)c1ccco1,58*[fluorescence artefact?],4,70*[fluorescence artefact?],3,213*[fluorescence artefact?]
SMILES,ERb coact inh,Smad3 inh,ERa SRC1 inh,FAK inh,ERa SRC1 pot
Cc1ccccc1NC(=O)CSc1nnc(-c2ccco2)c(-c2ccco2)n1,72*,6,71*,15,58
Nc1c(S(=O)(=O)c2ccccc2)c2nc3ccccc3nc2n1Cc1ccco1,17,19,-28,-4,70
CCn1c(=O)c(C(=O)Nn2c(C)nc3ccccc3c2=O)c(O)c2ccccc21,4,19,5,·,115
N=C(N)c1ccc(/C=C/c2ccc(C(=N)N)cc2)cc1,·,-2,·,·,·
O=C(CNS(=O)(=O)c1ccccc1)Nc1ccc(C(F)(F)F)cc1,-8,0,0,2,90
Cc1cc2ccc(OC(=O)c3ccc(N=C(N)N)cc3)cc2oc1=O,·,12,·,·,·
O=C(COc1ccccc1Cl)NCc1ccncc1,4,9,-3,·,102
COc1ccc(Cn2c(=O)[nH]c3cc(C(=O)NCc4ccc5c(c4)OCO5)ccc3c2=O)cc1,23,-8,51*,0,131
CSc1nc(N2CCN(CCO)CC2)c2sc3nc(-c4ccco4)c4c(c3c2n1)CCC4,24,-19,57*,·,65
O=C(Cc1cnn(-c2ccccc2)c1)c1ccc(O)c(O)c1O,85*[fluorescence artefact?],-7,78*[fluorescence artefact?],-1,56
Fc1ccccc1-c1nc(N2CCCCC2)c2ccccc2n1,-8,5,-6,·,78
CC(C)OC(=O)CSc1nnc(-c2ccc(C(C)(C)C)cc2)n1N,-2,7,98*[fluorescence artefact?],-4,111
c1ccc(CCCNc2nnnc3ccccc23)cc1,·,2,·,·,·
COc1cccc(Cn2nnc(C(=O)Nc3ccc(C)cc3)c2N)c1,-1,3,-2,10,246*[fluorescence artefact?]
Nc1ncnc2c1ncn2[C@H]1O[C@@H](C(=O)O)[C@H](O)[C@H]1O,·,0,·,·,·
COc1cc2c(=O)n(CC3CCCO3)c(=O)n(CC(=O)Nc3cccc(Cl)c3)c2cc1OC (stereo not given),-1,83*[fluorescence artefact?],3,1,110
COc1ccc(NC(=O)Cn2nnc(-c3ccccc3NC(=O)c3ccco3)n2)cc1,52*[fluorescence artefact?],-6,28,4,149
CCOC(=O)c1c(NC(=O)c2cccs2)sc2c1CCC2,15,-1,16,·,263*[fluorescence artefact?]
CCc1c(O)c2c(c(O)c1C(C)=O)C(=O)c1c(cc(O)c(C(=O)O)c1C(=O)O)C2=O,·,9,·,·,·
Clc1ccccc1NN(Cc1ccncc1)c1ccccc1Cl,·,14,·,·,·
CC1(C)CC(=O)c2c(oc3cc(O)c(O)cc23)C1,58*[fluorescence artefact?],7,27,0,71
CCCCCn1c(SCC#N)nc2cc(C(=O)NCC3CCCO3)ccc2c1=O (stereo not given),47,30,56*[fluorescence artefact?],-4,248*[fluorescence artefact?]
O=C(Cn1cnc2sc(-c3ccccc3)cc2c1=O)NCCc1ccccc1,37,21,43,-1,213*[fluorescence artefact?]
O=C(CSc1cn(CCNC(=O)c2cccs2)c2ccccc12)NCc1ccccc1,3,4,-7,1,101
O=C(O)[C@H](Cc1cc(I)c(O)c(I)c1)C1CCCCC1,·,11,·,·,·
SMILES,ERb coact inh,Smad3 inh,ERa SRC1 inh,FAK inh,ERa SRC1 pot
O=S(=O)(NCCc1csc(-c2cccnc2)n1)c1cccs1,·,·,·,4,·
O=C(O)CSSCC(=O)O,·,-15,·,·,·
Cc1cccc2cc(C(c3nnnn3C(C)(C)C)N(Cc3ccco3)CC3CCCO3)c(=O)[nH]c12 (stereo not given),66*[fluorescence artefact?],8,57*,-6,54
O=C1c2ccccc2C2NC(=O)C3(CCCCC3)N12 (stereo not given),1,8,0,·,110
COc1ccc2[nH]c(=O)c(CN(C3CCCCC3)C(c3nnnn3Cc3ccco3)C(C)C)cc2c1 (stereo not given),28,8,46,12,201*
O=C(O)CCN1C(=O)c2ccccc2C1=O,0,-3,7,1,95
CN=c1scc(C)n1/N=C/c1ccc(O)c(O)c1O,100*[fluorescence artefact?],20,97*[fluorescence artefact?],1,17
Cc1ccc(NC(=O)CCC(=O)O)cc1F,4,-3,-2,3,102
